{"source": "PubChem BioAssay (Tox21)", "note": "“And” between values parts separate entries of the source, which are not always exact repeats. Identical values can stand only once. Values without a mark were called inactive. The source made the active and inactive calls. Calls follow the shape of the full dose curve. % is scaled to controls: 0 for no effect and ±100 for the full control effect; potency is read from the fitted curve at half-maximal effect.", "data": [{"biological_target": "Acetylcholinesterase (Homo sapiens) (UniProt P22303)", "sequence (P22303 whole entry, looked up)": "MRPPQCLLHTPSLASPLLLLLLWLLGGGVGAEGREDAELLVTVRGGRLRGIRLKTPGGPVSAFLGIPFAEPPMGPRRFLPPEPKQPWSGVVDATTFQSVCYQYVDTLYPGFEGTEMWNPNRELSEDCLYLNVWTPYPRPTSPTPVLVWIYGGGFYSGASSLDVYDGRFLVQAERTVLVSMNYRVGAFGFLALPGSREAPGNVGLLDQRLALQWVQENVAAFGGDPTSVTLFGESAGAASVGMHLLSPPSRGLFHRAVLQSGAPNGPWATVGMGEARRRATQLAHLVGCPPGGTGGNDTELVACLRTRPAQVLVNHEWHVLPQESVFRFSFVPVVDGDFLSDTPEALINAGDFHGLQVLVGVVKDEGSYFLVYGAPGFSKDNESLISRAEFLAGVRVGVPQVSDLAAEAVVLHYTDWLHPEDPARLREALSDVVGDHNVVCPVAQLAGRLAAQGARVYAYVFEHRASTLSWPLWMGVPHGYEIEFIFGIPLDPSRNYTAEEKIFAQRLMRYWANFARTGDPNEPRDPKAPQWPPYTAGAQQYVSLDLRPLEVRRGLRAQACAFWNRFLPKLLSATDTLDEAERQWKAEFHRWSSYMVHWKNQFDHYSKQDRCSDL", "test": "Acetylcholinesterase (AChE) small molecule antagonists: enzyme-based qHTS assay (AID 1347397); also: nearly all actives have a fitted effect of over 55% in size", "settings": "Potency: AChE enzyme activity inhibition; series mostly up to 115 µM; activity change, negative = inhibition: at the top concentration", "text": "National Center for Advancing Translational Sciences [NCATS]\nDivision of Preclinical Innovation [DPI]\nU.S. Environmental Protection Agency [EPA]\nNational Institutes of Environmental Health Sciences [NIEHS]\nNational Toxicology Program [NTP]\nU.S. Food and Drug Administration [FDA]\nAcetylcholinesterase (AChE) is the primary cholinesterase in the body that hydrolyzes a key neurotransmitter, acetylcholine. Inhibition of AChE activity can lead to neurotoxicity. The known inhibitors include organophosphorous pesticides (OP), chemical warfare agents, drugs, and various phytochemicals.\nAn enzyme-based assay with the recombinant human AChE and Amplite Colormetric acetylcholinesterase assay kit (AAT Bioquest, Sunnyvale, CA) was used to evaluate the chemicals in the Tox21 10K library that inhibit AChE activity. The assay uses 5, 5-dithiobis-(2-nitrobenzoic acid) (DTNB) to quantify the thiocholine produced from the hydrolysis of acetylthiocholine by AChE.\nTox21 Assay Protocol Summary:\nFor the enzyme-based AChE assay, recombinant human AChE (50 mU/mL) in 4 uL/well was dispensed into black, clear-bottom 1536-well plates using a Multidrop Combi dispenser (Thermo Scientific, MA). Then, 23 nL of compound or DMSO (vehicle control) was transferred into the assay plates by a Pintool Station (Wako Automation, CA). The plates were incubated for 30 min at room temperature, followed by the addition of 4 uL of colorimetric detection cocktail solution (DTNB, acetylthiocholine) into each well using a Flying Reagent Dispenser (Beckman Coulter, CA) and then 10 min incubation at room temperature.", "values": [{"smiles": "CCC(Br)(CC)C(=O)NC(N)=O", "activity change, negative = inhibition": "2.48%"}, {"smiles": "O=C(O)C1(c2ccc3c(c2)OC[C@H](Cc2ccc(-c4ccccc4)cc2)[C@H]3O)CCCC1", "activity change, negative = inhibition": "0.337%"}, {"smiles": "COc1cc(Cl)c(OC)cc1Cl", "activity change, negative = inhibition": "-0.526%"}, {"smiles": "CC(Cl)C(C)Cl", "note": "(stereo not given)", "activity change, negative = inhibition": "-2.45%"}, {"smiles": "O=Cc1ccc(Cl)cc1Cl", "activity change, negative = inhibition": "-0.396%"}, {"smiles": "O=[Se]=O", "activity change, negative = inhibition": "-0.127% [at 53 µM]"}, {"smiles": "O=C(NC(=O)c1c(F)cccc1F)Nc1ccc(OC(F)(F)C(F)OC(F)(F)F)c(Cl)c1", "note": "(stereo not given)", "activity change, negative = inhibition": "0.08% [at 53 µM]"}, {"smiles": "Cn1sc(Cl)cc1=O", "activity change, negative = inhibition": "-0.132%"}, {"smiles": "O=[N+]([O-])c1ccccc1CCl", "activity change, negative = inhibition": "0.402%"}, {"smiles": "N#CCc1ccccc1", "activity change, negative = inhibition": "0.667%"}, {"smiles": "CC(C)(CCl)C(=O)Cl", "activity change, negative = inhibition": "4.25%"}, {"smiles": "CCCC(Cn1cncn1)c1ccc(Cl)cc1Cl", "note": "(stereo not given)", "activity change, negative = inhibition": "-5.62%"}, {"smiles": "O=C1NCN(c2ccccc2)C12CCN(CCCOc1ccc(F)cc1)CC2", "activity change, negative = inhibition": "-0.965% [at 53 µM]"}, {"smiles": "CC(=O)C(C)(C)C", "activity change, negative = inhibition": "0.273%"}, {"smiles": "O=C(O)CC(Cl)C(=O)O", "note": "(stereo not given)", "activity change, negative = inhibition": "-0.985%"}, {"smiles": "C[N+](C)(C)CCCl", "activity change, negative = inhibition": "0.135%"}, {"smiles": "c1ccc(C2CC2)c(OCC2=NCCN2)c1", "activity change, negative = inhibition": "-0.758% [at 53 µM]"}, {"smiles": "O=C(NC(=O)c1c(F)cccc1F)Nc1cc(Cl)c(Oc2ncc(C(F)(F)F)cc2Cl)c(Cl)c1", "activity change, negative = inhibition": "0.787%"}, {"smiles": "COP(=S)(OC)Oc1cc(Cl)c(I)cc1Cl", "activity change, negative = inhibition": "-5.66%"}, {"smiles": "Clc1cccc2ccccc12", "activity change, negative = inhibition": "-2.18%"}, {"smiles": "Clc1cccc(SC2CCNCC2)n1", "activity change, negative = inhibition": "0.139% [at 53 µM]"}, {"smiles": "CC1CC(CC2CCC(N)C(C)C2)CCC1N", "note": "(stereo not given)", "activity change, negative = inhibition": "-5.75%"}, {"smiles": "Clc1ccc(C2(Cn3cncn3)CC(Br)CO2)c(Cl)c1", "note": "(stereo not given)", "activity change, negative = inhibition": "-11.6%"}, {"smiles": "O=NN1CCCCCC1", "activity change, negative = inhibition": "-0.956%"}, {"smiles": "O=[N+]([O-])c1cc(C(F)(F)F)cc([N+](=O)[O-])c1Cl", "activity change, negative = inhibition": "19.5%"}, {"smiles": "C=CC(=O)OC(C)(C)C", "activity change, negative = inhibition": "-1.36%"}, {"smiles": "COc1nn(C(=O)NS(=O)(=O)c2ccccc2OC(F)(F)F)c(=O)n1C", "activity change, negative = inhibition": "0.552%"}, {"smiles": "O=S(=O)(Cl)c1ccccc1", "activity change, negative = inhibition": "0.273%"}, {"smiles": "COC(C)(C)CCC[C@H](C)C/C=C/C(C)=C/C(=O)OC(C)C", "activity change, negative = inhibition": "-12%"}, {"smiles": "CCCCCCCCCC(=O)O[C@H]1CC[C@H]2[C@@H]3CCC4=CC(=O)CC[C@@H]4[C@H]3CC[C@]12C", "activity change, negative = inhibition": "2.86% [at 53 µM]"}, {"smiles": "CCOc1nc(F)cc2nc(S(=O)(=O)Nc3c(Cl)cccc3Cl)nn12", "activity change, negative = inhibition": "2.63%"}, {"smiles": "C=CCOC(C)=O", "activity change, negative = inhibition": "1.09%"}, {"smiles": "CC(Cl)Cl", "activity change, negative = inhibition": "0%"}, {"smiles": "IC(I)=C(I)I", "activity change, negative = inhibition": "0.121%"}, {"smiles": "CC(C)(C)C(O)C(Oc1ccc(Cl)cc1)n1cncn1", "note": "(stereo not given)", "activity change, negative = inhibition": "3%"}, {"smiles": "Nc1ccc(N=Nc2ccc(-c3ccc(N=Nc4c(S(=O)(=O)O)cc5cc(S(=O)(=O)O)c(N=Nc6ccccc6)c(O)c5c4N)cc3)cc2)c(N)c1", "activity change, negative = inhibition": "-3.1% [at 53 µM]"}, {"smiles": "COc1c(C(C)(C)C)cc([N+](=O)[O-])c(C)c1[N+](=O)[O-]", "activity change, negative = inhibition": "-9.1%"}, {"smiles": "CCOP(=O)(OCC)SCCSCC", "Potency": "7.61 µM (active) and 20 µM (active)"}, {"smiles": "CCCC(=O)Cl", "activity change, negative = inhibition": "4.63%"}, {"smiles": "COc1cc(CC(C)N)cc2c1OCO2", "note": "(stereo not given)", "activity change, negative = inhibition": "1.74%"}]}]}
